From PubChem BioAssay
KCNQ2 enhance – enhances the rat KCNQ2 potassium channel. O88943. CHO-K1 KCNQ2, FluxOR thallium flux fluorescence; hits give high values. B-score at 10 µM. 310,000 compounds, 0.54% hits. AID 2239;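 active = fluorescence ratio B-score at least 3 SD of library B-scores, with initial fluorescence B-score within 3 of them, cut at about 5.3 in these data; same plate scores as AID 2156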;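 note: B-score of peak minus minimum over baseline fluorescence ratio after K+ and Tl+ stimulus; positive B-score means potentiation of KCNQ2 with more thallium influx and brighter signal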
KCNQ2 inh – KCNQ2 (rat) channel inhibition. CHO-K1 KCNQ2, FluxOR thallium flux, 20 min; hits give low values. B-score at 10 µM. 310,000 compounds, 1.1% hits;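 active = fluorescence ratio B-score at most minus 3 library SDs, with starting brightness B-score within 2 library SDs, cut at about -5.5 in these data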
* hit, by the source's call; i = inactive; x = no result shown. In the library only some 1.6% were active in any assay of this set; here they are far more common.

SMILES	KCNQ2 enhance	KCNQ2 inh
CCc1ccc(NC(=O)C2C3/C=C\CCCCC32)cc1 (configuration not stated)	5.8*	i
O=C(Nc1ccccc1)N1CCc2ccccc21	x	i
CCCOc1ccc(C(=O)N/N=C/c2c[nH]c3ccc(Br)cc23)cc1	0.13	i
Cc1cccc(/C=C2\Sc3ccc(C(=O)N4CCCCC4)cc3N(C)C2=O)c1	x	i
Cc1cc(C)n(-c2nc3ccccc3nc2N2CCC(C)CC2)n1	-6.8	-6.8*
CCOC(=O)C(NC(C)=O)C(=O)Nc1ccc(C(C)(C)C)cc1 (configuration not stated)	x	i
CC(OC(=O)c1ccccc1NS(=O)(=O)c1cccc(C(F)(F)F)c1)C(=O)N(C)Cc1ccccc1 (configuration not stated)	-6.5	-6.5*
CN1CCN(/N=C/c2c3ccccc3c(Cl)c3ccccc23)CC1	-7.1	-7.1*
CC(=O)c1ccc2c(c1)C1C=CCC1C(c1cc3c(cc1Br)OCO3)N2 (configuration not stated)	-7.4	-7.4*
CC(C)c1ccc(OCc2ccc(C(=O)N3CCN(c4ccccn4)CC3)cc2)cc1	-7.5	-7.5*
CCC(C)NC(=O)[C@@H]1CSC2c3ccccc3C(=O)N21 (some centres not stated)	0.33	i
O=S(=O)(Nc1nc2c(s1)CCCC2)c1ccc2ccccc2c1	0.15	i
CCN(CC)C(CNS(=O)(=O)c1ccc(Cl)cc1)c1ccccc1 (configuration not stated)	0.57	i
COc1cc(OC)c(OC)cc1CN(C)CC1CCCN(CCc2ccccc2F)C1 (configuration not stated)	0.01	i
CN(CCOc1ccccc1)CC(=O)Nc1cccc(Br)c1	-6.3	-6.3*
CCN(CC)CC(=O)Nc1ccc(C)cc1C(=O)c1ccccc1	x	i
Cc1ccc(C)c(S(=O)(=O)N/N=C/c2ccc(N3CCOCC3)cc2)c1	x	i
CC(=O)c1ccc(OCc2ccc(Oc3c(Cl)cccc3[N+](=O)[O-])cc2)cc1	x	i
COc1ccc(CCN(C)C(=O)Cc2ccc(-c3ccccc3)cc2)cc1OC	x	i
CCOc1ccccc1NC(=O)C(NCCN(C)C)c1ccccc1 (configuration not stated)	1.8	i
COc1cccc(C(=O)N2CCn3c2nc2ccccc23)c1	-8.7	-8.7*
O=c1ccc2cc3c([nH]c4ccc(Br)cc43)oc-2c1O	9.7*	i
COc1ccc(S(=O)(=O)NCC2CCCN(C(=O)CCSC)C2)cc1 (configuration not stated)	0.57	i
CCOCCCNC(=O)c1cc2c(s1)-c1ccccc1SC2	0.75	i
Cc1ccccc1CN(CC(=O)Nc1cccc([N+](=O)[O-])c1)S(=O)(=O)c1ccc(Cl)cc1	-6.6	-6.6*
SMILES	KCNQ2 enhance	KCNQ2 inh
CCCNC(=S)N1CCC(NC(=O)Nc2ccc(C)cc2)CC1	0.88	i
CC(=O)OC(C)[C@H]1CC[C@H]2[C@@H]3CC[C@H]4C[C@@H](OC(C)=O)CC[C@]4(C)C3=CC[C@]12C (some centres not stated)	x	i
Cc1cc(C)cc(OCC(=O)OCC(=O)N2CCc3ccccc32)c1	x	i
CC(C)CNC(=O)c1oc2ccccc2c1COc1ccccc1	-6.4	-6.4*
COC(=O)c1ccc(CNCC(O)COc2ccc(-c3ccccc3)cc2)cc1 (configuration not stated)	x	i
CCOc1ccc(C2=NNC(c3cccs3)=Nc3ccc(OC)cc32)cc1	-5.6	-5.6*
CCC1(c2ccc(Cl)cc2)NC(=S)N(c2ccc(C)cc2)N1 (configuration not stated)	17*	i
CC(C)(C)n1nc2c(c1NC(=O)COc1ccc(Cl)cc1)CSC2	x	i
CSCCC(NC(=O)COc1ccccc1)C(=O)OCC(=O)c1ccccc1 (configuration not stated)	x	i
N#Cc1ccc(CSc2nnc(-c3ccccc3)n2Cc2ccco2)cc1	x	i
Cc1ccc(C)n1-c1sc2c(c1C#N)CCCC2	-5.9	-5.9*
CCCCCC(=O)O[C@]1(C(C)=O)CC[C@H]2[C@@H]3CCC4=CC(=O)CC[C@]4(C)[C@H]3CC[C@@]21C	-7.2	-7.2*
O=C(COc1ccc(C(=O)O)cc1)Nc1cccc(C(F)(F)F)c1	0.74	i
COc1cccc(CN2CCN(C(=O)c3cc(-c4ccncc4)nc4ccc(C)cc34)CC2)c1	-5.9	-5.9*
CCOC(=O)c1c(C)[nH]c(C)c1S(=O)(=O)N(C)CC(=O)Nc1ccccc1	1.2	i
COc1ccc(S(=O)(=O)NCc2csc(-c3cccnc3)n2)cc1	0.52	i
CCC1CCCCN1C(=O)c1ccc(OC)c(OC2CCN(C(C)C)CC2)c1 (configuration not stated)	0.63	i
Cn1c2ccccc2c2cc(/C=N/NC(=O)c3cc(O)cc(O)c3)ccc21	x	i
CC1(c2nnc(-c3cccc(Cl)c3)o2)CC(c2c(Cl)cccc2Cl)=NO1 (configuration not stated)	-5.6	-5.6*
COc1ccc(NC(=O)Cc2nnc(SCC(=O)Nc3ccc(F)cc3)n2C)cc1	0.47	i
CCOC(=O)c1c(N)sc(C(=O)OC)c1C	0.93	i
COc1cccc(NC(=O)c2sc3ncn(CC(=O)N4CCN(c5ccccn5)CC4)c(=O)c3c2C)c1	1.8	i
CN(C(=O)c1nc(-c2ccccc2)n(-c2ccccc2)n1)C1CCS(=O)(=O)C1 (configuration not stated)	1.2	i
O=C(NCCc1ccccc1)/C(=C\c1ccccc1)NC(=O)c1ccco1	x	i
Cc1ccc(C)c(C2NC(=O)c3ccccc3N2)c1 (configuration not stated)	-5.6	-5.6*
SMILES	KCNQ2 enhance	KCNQ2 inh
Cc1cccc(C)c1NC(=O)c1c(-c2ccccc2)noc1C	-5.7	-5.7*
Cc1ccccc1NC(=O)CSc1nc2ccccc2c(=O)n1C	0.07	i
O=C(O)c1cc(-c2ccc3c(c2)OCO3)nc2ccccc12	0.1	i
Cc1ccc(C)c(NC(=O)CCN2CCN(c3ccccc3F)CC2)c1	x	i
CC(CC(=O)Nc1ccc2c(c1)OCCO2)c1ccccc1 (configuration not stated)	1.7	i
Cc1ccc(SCCC(=O)N(C)CC(=O)Nc2c(C)cccc2C)cc1	0.04	i
CS(=O)(=O)N(CC(=O)Nc1cccc(Br)c1)Cc1ccccc1	x	i
CCN(CC)C(=O)COc1ccc(C=O)cc1OC	x	i
CCOc1ccc(NC(=S)N2CCN(S(=O)(=O)c3ccccc3)CC2)cc1	x	i
O=C1CN(c2ccccc2)C(=S)N1C(=O)c1ccc(Br)cc1	-5.8	-5.8*
CCOC(=O)CCSc1nc(C)cc(C(F)(F)F)c1C#N	-5.7	-5.7*
Cc1ccc(C)c(N2CCN(C(=O)CCS(=O)(=O)c3ccc4c(c3)oc(=O)n4C)CC2)c1	0.01	i
C=CCOn1c(-n2nc(C)cc2C)nc2ccccc2c1=O	x	i
O=c1c2cc(Cl)ccc2[nH]c(=S)n1Cc1cccs1	5.3*	i
CN(Cc1ccccc1)c1nc2c(c(=O)n(C)c(=O)n2C)n1CCCc1ccccc1	-7.9	-7.9*
O=C(Nc1ccc(Oc2ccc(NC(=O)c3ccco3)c(NC(=O)c3ccco3)c2)cc1)c1ccco1	0.23	i
Cc1ccc(NS(=O)(=O)c2cc([N+](=O)[O-])ccc2N/N=C/c2sc(N3CCOCC3)nc2-c2ccccc2)c(C)c1	x	i
Cc1cccc(N2CCN(S(=O)(=O)c3c(C)[nH]c(C)c3C(=O)N3CCCCC3)CC2)c1C	-5.9	-5.9*
